Screening data from PubChem.
DT40 TDP1 CPT = qHTS for Inhibitors of human tyrosyl-DNA phosphodiesterase 1 (TDP1): qHTS in cells in presence of CPT; chicken DT40 Tdp1-/-;hTDP1 cells + 20 nM CPT, ATP luminescence, 48 h; Potency, µM (highest dose often 46.2 µM), without a hit: top-dose activity change, negative = growth inhibition, actives largely listed as inhibitors; 420,000 tested, 12% active; AID 686979, 2013; further: potency means the concentration at half of the fitted maximal effect; nearly all actives have a fitted effect of over 55% in size
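Chicken DT40 Tdp1-/- cells complemented with human TDP1, 400 cells/well, exposed to compounds plus 20 nM camptothecin for at least 48 h at 37 C; viability read as ATP content by CellTiter-Glo luminescence.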
IL-1B inflam inh = qHTS for Inhibitors of Inflammasome Signaling: IL-1-beta AlphaLISA Primary Screen; THP-1 LPS/ATP IL-1B secretion, AlphaLISA, 16 h; active compounds read low; activity change, % at 57.5 µM; 360,000 tested, 4.7% active; in the data active means activity change below about -50%; inconclusive means mostly about -30% to -49%
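THP-1 cells pretreated 1 hr with compounds (up to 57.5 uM final), then stimulated with LPS (250 ng/mL final) plus ATP (1.25 mM final); secreted IL-1B measured by AlphaLISA after 16 hr, decreased signal indicating inhibition.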
HT1080 IDH1KD tx = qHTS for induction of synthetic lethality in tumor cells producing 2HG: qHTS for the HT-1080-IDH1KD cell line; HT-1080 IDH1 knockdown viability, ATP luminescence, 48 h; Potency, µM (top dose mostly 46.1 µM), for inactives: top-dose activity, negative = toxicity, most hits filed as cytotoxic; 360,000 tested, 2% active;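 further: potency means the concentration at half of the fitted maximal effect; 0% = DMSO wells and -100% = cell-free medium wells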
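Knockdown cells (IDH1KD HT-1080) received compounds 2 h after plating at 750 cells/well and were kept 48 h at 37 °C in 5% FBS RPMI. A CellTiter-Glo luminescence read gave % activity for curve fitting.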
DT40 TDP1 no CPT = qHTS for Inhibitors of human tyrosyl-DNA phosphodiesterase 1 (TDP1): qHTS in cells in absence of CPT; DT40 Tdp1-/- hTDP1 cells, no CPT, ATP luminescence, 48 h; Potency, µM (titrated, usually from 46.2 µM), for the others: top-dose activity change, negative = growth inhibition, usual class: inhibitors; 420,000 tested, 15% active; further: potency means the concentration at half of the fitted maximal effect; nearly all actives have a fitted effect of over 55% in size
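Compound effects on proliferation are scored in DT40 Tdp1-/-;hTDP1 cells in the absence of CPT. ATP levels (CellTiter-Glo luminescence) are recorded after a ≥48 hr, 37 °C incubation.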
HT1080-NT tox = qHTS for induction of synthetic lethality in tumor cells producing 2HG: qHTS for the HT-1080-NT fibrosarcoma cell line; Potency, µM (highest dose often 46.1 µM), without a hit: at the highest dose activity, negative = less viability, actives largely listed as cytotoxic; 360,000 tested, 1.6% active; HT-1080-NT fibrosarcoma viability, CellTiter-Glo ATP luminescence, 48 h;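 further: NT is the 2HG producing partner of a matched IDH1 knockdown line; potency means the concentration at half of the fitted maximal effect; 0% = DMSO-treated cells and -100% = media-only wells without cells; nearly all actives have a fitted effect of over 55% in size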
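HT-1080-NT; 750 cells/well; 5% FBS RPMI; 48 h compound, 37 degrees C; CellTiter-Glo luminescence; curve fitting and curve-class assignment.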
Active calls of the source: *; ? = inconclusive; / = no result shown. Shown are actives, neighbours in structure and some others; about 19% of the full set was active somewhere. Unless noted, the call rests on the fitted dose curve; in most records, active means well fitted curve in the direction sought with a large enough effect; inconclusive means small, poorly fitted or top-dose-only effect, or another doubt; inactive means no such curve, though single readings can be large; an effect the other way counts as inactive or inconclusive. Unless noted, on the % scale 0 is the no-effect control and ±100 the full control effect.

SMILES | DT40 TDP1 CPT | IL-1B inflam inh | HT1080 IDH1KD tx | DT40 TDP1 no CPT | HT1080-NT tox
O=C(Cn1nnc(-c2ccncc2)n1)NCCc1ccccc1 | -8% | 28 | 20% | -13% | 11%
CCn1ncc(C2=NOC(C(=O)NCc3ccc(OC)cc3)C2)c1C (configuration not stated) | 16µM* | 31 | ? | ? | ?
Cc1c(NC(=O)c2ccc([N+](=O)[O-])o2)cccc1-c1nc2ncccc2o1 | 18µM* | -103* | ? | ? | 9.2µM*
O=C(NNC(=O)c1ccc(Cl)cc1Cl)c1cnccn1 | ? | 29 | ? | 26µM* | -10%
CC(C)C(=O)Nc1ccc(C(=O)c2ccccc2)cc1 | 18µM* | -22 | 2% | 21µM* | 6%
CCCC(=O)Nc1ccc(N2CCN(C(=O)c3cc4ccccc4o3)CC2)cc1 | -9% | 1 | 0% | ? | -6%
Cc1cc(OCC(=O)N2CCOCC2)ccc1NC(=O)c1ccccc1C | -17% | 18 | 0% | -4% | -9%
CN(Cc1ccccc1)C(=O)COC(=O)c1ccccc1SCC(=O)N1CCCC1 | ? | -1 | -2% | ? | -1%
Nc1ccc(-c2n[nH]c(=O)c3ccccc23)cc1N | 0.46µM* | 23 | -13% | ? | -1%
CC(C)(C)c1ccc(OCCCNC2CCCC2)cc1 | ? | -67* | ? | 29µM* | ?
CCN1C(=O)[C@H]2[C@@H](c3ccc(-c4ccc5c(c4)OCO5)cc3)N3CCC[C@@]3(C(=O)OC)[C@H]2C1=O | ? | -26 | 1% | 12µM* | 6%
COc1ccc(Cl)cc1C(=O)NNC(=O)COC(=O)CC(NC(C)=O)c1ccccc1 (configuration not stated) | 8% | 0 | 8% | -18% | -1%
O=C(O)c1cc(N2CCCCC2)nc2ccccc12 | 0% | -4 | 0% | -17% | 9%
CC(=O)Nc1ccccc1-c1ccccc1[N+](=O)[O-] | 7% | -3 | -2% | -10% | 4%
C=C(C)C(=O)OCC(O)COc1ccc(C(C)(C)c2ccc(OCC(O)COC(=O)C(=C)C)cc2)cc1 (configuration not stated) | 16µM* | -64* | ? | 21µM* | ?
O=C(C[C@H]1C/C=C\CC[C@H](Cc2ccc(F)cc2)C(=O)OC[C@@H]2CCCN2C1=O)N[C@H](CO)Cc1ccccc1 | 26µM* | -13 | -1% | ? | 0%
Cc1ccccc1CNCCSc1nnnn1-c1ccccc1 | -11% | / | / | -14% | /
O=C(c1ccco1)N1CCN(c2nc(C(F)(F)F)nc3c2nnn3Cc2ccccc2)CC1 | 18µM* | ? | ? | ? | ?
COc1ccccc1NC(=O)CSc1ccc(-c2ccc(-n3ccnc3)cc2)nn1 | 21µM* | -12 | -15% | 13µM* | -12%
COc1ccc(S(=O)(=O)N2CC(C)N(C(=O)N(C)C)C2C)cc1 (configuration not stated) | -2% | 22 | 7% | 3% | -2%
O=C1/C(=C/c2cccnc2)SC(=S)N1CC1CCCO1 (configuration not stated) | -4% | -103* | -19% | ? | -2%
Cc1ccc(S(=O)(=O)c2ccc(-n3nc(C)cc3N)cc2)cc1 | -1% | -9 | -13% | -18% | -13%
COc1ccc(CCN2C(=O)N(c3ccccc3)C(=O)C2CC(=O)Nc2ccccc2)cc1 (configuration not stated) | ? | / | / | 26µM* | /
CC(=O)Oc1ccccc1-n1c(C)nc(=O)c(-c2ccccc2)c1C | 2% | / | 7% | -9% | 16%
C/C(=N\N=C(N)N)c1ccc(C)c(C)c1 | 18µM* | ? | -28% | ? | -23%
SMILES | DT40 TDP1 CPT | IL-1B inflam inh | HT1080 IDH1KD tx | DT40 TDP1 no CPT | HT1080-NT tox
NC(=O)c1sc2nc3c(cc2c1N)CCC3 | -16% | -10 | -1% | -24% | 2%
CCC(C)C(NC(=O)c1ccc(Cl)cc1)C(=O)O (configuration not stated) | -6% | -1 | 14% | -11% | 14%
Cc1cc(N2CCCCC2)n2ncc(-c3ccc(Cl)cc3)c2n1 | 13µM* | 6 | -18% | ? | -7%
CC(=O)c1ccc(N2CCN(CC(=O)N(C3CC3)C3CCS(=O)(=O)C3)CC2)c(F)c1 (configuration not stated) | -2% | 11 | -2% | 2% | 6%
CC(CCl)n1c(=O)c2ccccc2n1S(C)(=O)=O (configuration not stated) | -14% | 0 | 11% | -11% | 8%
Cc1cccc(C(=O)NC(C(=O)Nc2ccccc2N2CCOCC2)C(C)C)c1 (configuration not stated) | -6% | 15 | -11% | ? | 1%
Cc1cc(C)cc(N(CC(=O)Nc2ccccc2)C2=NC3CS(=O)(=O)CC3S2)c1 (configuration not stated) | ? | -94* | 5% | ? | 0%
Cc1cc(C)c2c(N)c(C(=O)c3ccccc3Cl)sc2n1 | -29% | -9 | -9% | ? | -8%
COc1ccc(NC(=O)COc2ccc(/C=N/O)cc2OC)cc1 | ? | -16 | 6% | 12µM* | ?
CC1CCN(C(=S)c2cn(Cc3ccc(F)cc3)c3ccccc23)CC1 | ? | -13 | -18% | 23µM* | 1%
COc1ccccc1C(CNC(=O)C(CCSC)NC(=O)c1ccccc1Cl)N1CCCC1 (configuration not stated) | ? | -28 | -4% | -21% | 1%
Cc1ccccc1C(=O)N(Cc1nc(-c2ccc(Cl)cc2)no1)C(C)C | 15µM* | / | / | 21µM* | /
COCCNC(=O)c1cccc(Nc2nc3ccccc3n3nnnc23)c1 | -7% | / | / | ? | /
O=C(NCC1CCCN1S(=O)(=O)c1cccs1)C(=O)Nc1ccccc1Cl (configuration not stated) | ? | -9 | 0% | ? | 10%
CCCCC(=O)N(C)c1c(C)nc2ccc(C(=O)NCc3ccccc3OC)cn12 | -5% | 8 | 7% | -5% | 5%
O=C(NCCC(=O)N1CCN(c2ccccn2)CC1)c1ccc(Br)cc1 | -8% | -5 | 1% | -28% | -5%
CCOn1c(=O)c(-c2cccs2)[n+]([O-])c2ccccc21 | -10% | ? | 0% | -9% | -1%
O=C(c1ccc(Cl)nc1)c1cccs1 | 2% | 10 | 21% | -9% | 13%
Cc1cc(C)nc(NC2=NC3CCCCC3N2)n1 (configuration not stated) | 21µM* | 24 | -9% | ? | -6%
O=C(NNc1ccccc1Br)C(O)(c1cccc(C(F)(F)F)c1)c1cccc(C(F)(F)F)c1 | 29µM* | -59* | ? | 15µM* | 21µM*
